# Publication PMC11062922 (Nature Chemical Biology, 2023)
# Read-outs that look alike come from different tables or passages of the source.
# Legend:
# Parameters in all cases: species or system human, MV4-11 + K-562 + COLO205 + SK-N-BE2 + OVCAR-8
# [1] = tested on: CDC42BPB; conditions: read-out: apparent Kd, n = 1
# [2] = tested on: PRKCA; conditions: read-out: apparent Kd, n = 1
# [3] = tested on: RPS6KB1; conditions: read-out: apparent Kd, n = 1
# [4] = tested on: TTK; conditions: read-out: apparent Kd, n = 1
# [5] = tested on: MARK2; conditions: read-out: apparent Kd; compound concentrations:100 nM and 1000 nM (sheet 'Samples'); n = 1
# [6] = tested on: RPS6KA3; conditions: read-out: apparent Kd; compound concentrations: 100 nM and 1000 nM (sheet 'Samples'), CATDS: 2.8652335073443402E-2; n = 1
# [7] = tested on: BUB1; conditions: read-out: apparent Kd; compound concentrations:100 nM and 1000 nM (sheet 'Samples'); n = 1
# [8] = tested on: PIK3CD; conditions: read-out: apparent Kd, compound concentrations: 100 nM and 1000 nM (sheet 'Samples'), n = 1
# [9] = tested on: MAP3K11; conditions: read-out: apparent Kd; compound concentrations:100 nM and 1000 nM (sheet 'Samples'); n = 1
# [10] = tested on: MAPK14; conditions: read-out: apparent Kd, compound concentrations: 100 nM and 1000 nM (sheet 'Samples'), n = 1
# [11] = tested on: PRKAA2; conditions: read-out: apparent Kd; compound concentrations: 100 nM and 1000 nM (sheet 'Samples'), CATDS: 2.2132106558792702E-2; n = 1
# [12] = tested on: NUAK2; conditions: read-out: apparent Kd; compound concentrations: 100 nM and 1000 nM (sheet 'Samples'), CATDS: 3.1931655972065397E-2; n = 1
# [13] = tested on: BTK; conditions: read-out: apparent Kd; compound concentrations: 100 nM and 1000 nM (sheet 'Samples'), CATDS: 1.9599592223560901E-2; n = 1
# [14] = tested on: PAK6; conditions: read-out: apparent Kd; compound concentrations: 100 nM and 1000 nM (sheet 'Samples'), CATDS: 1.7508305071041501E-2; n = 1
# [15] = tested on: AURKB; conditions: read-out: apparent Kd; compound concentrations: 100 nM and 1000 nM (sheet 'Samples'), CATDS: 0.10534744790645301; n = 1
# [16] = tested on: ACVR1B; conditions: read-out: apparent Kd; compound concentrations: 100 nM and 1000 nM (sheet 'Samples'), CATDS: 4.2820592961585899E-2; n = 1
# [17] = tested on: EPHB1; conditions: read-out: apparent Kd; compound concentrations: 100 nM and 1000 nM (sheet 'Samples'), CATDS: 2.51104508673669E-2; n = 1
# [18] = tested on: RIPK2; conditions: read-out: apparent Kd; compound concentrations: 100 nM and 1000 nM (sheet 'Samples'), CATDS: 0.103970438166355; n = 1
# [19] = compound concentrations:100 nM and 1000 nM (sheet 'Samples')
structure (smiles),measurement,setting,value
CCn1c(-c2nonc2N)nc2cncc(Br)c21 [SB-738004],potency estimated from few doses,[1]; [19],1970 nM
same,potency estimated from few doses,[2]; [19],1290 nM
same,potency estimated from few doses,[3]; [19],360 nM
NS(=O)(=O)c1ccc(N/N=C2\C(=O)Nc3ccc4ncccc4c32)cc1 [GW305178X],potency estimated from few doses,"[4]; compound concentrations: 100 nM and 1000 nM (sheet 'Samples'), CATDS: 4.7574405243594603E-2",1130 nM
COc1cc[nH]c1/C=C1\C(=O)Nc2ccc(F)c(C#C[C@@H](O)[C@@H](N)[C@@H](C)O)c21 [RO0283120-000],potency estimated from few doses,[5],803 nM
same,potency estimated from few doses,[4]; [19],1180 nM
CNCC1CCn2c(c(C3=C(c4cn(C)c5ccccc45)C(=O)NC3=O)c3ccccc32)C1 (stereo not drawn) [RO0318676-000],potency estimated from few doses,"[2]; compound concentrations: 100 nM and 1000 nM (sheet 'Samples'), CATDS: 0.32206529387914401",11.4 nM
same,potency estimated from few doses,[6],1620 nM
same,potency estimated from few doses,"[3]; compound concentrations: 100 nM and 1000 nM (sheet 'Samples'), CATDS: 3.9813258984907299E-2",600 nM
CCn1c(-c2nonc2N)nc2cncc(C(=O)N3CC[C@H](N)C3)c21.Cl [SB-772077-B],potency estimated from few doses,[7],1790 nM
same,potency estimated from few doses,[1]; [19],932 nM
same,potency estimated from few doses,[2]; [19],826 nM
same,potency estimated from few doses,[3]; [19],93.8 nM
CN(C)c1ccc2c(c1)/C(=C/Nc1ccc(S(N)(=O)=O)cc1)C(=O)N2 [GW416469X],potency estimated from few doses,[8]; CATDS: 0.23489654545894101,138 nM
O=C(Nc1n[nH]c2nc(-c3ccccc3O)ccc12)C1CC1 [SB-711880],potency estimated from few doses,[9],1520 nM
same,potency estimated from few doses,[5],2380 nM
Nc1nccc(-c2ccc3c(N)n[nH]c3c2)n1 [GSK1034945A],potency estimated from few doses,[5],1440 nM
NS(=O)(=O)c1ccc(N/C=C2\C(=O)Nc3ccc4ncsc4c32)cc1 [GW297361X],potency estimated from few doses,"[4]; compound concentrations: 100 nM and 1000 nM (sheet 'Samples'), CATDS: 3.2979280004825598E-2",1400 nM
CCC(CC)(CC)n1cnc2c(N)ncnc21 [SKF-97620],potency estimated from few doses,[10]; CATDS: 3.1976912509304997E-2,857 nM
same,potency estimated from few doses,[8]; CATDS: 0.27263149415517701,20.5 nM
COc1ccc(Nc2nccc(NCCNC(=O)Nc3cc(C)ccc3C)n2)cc1 [GSK1379899A],potency estimated from few doses,[8]; CATDS: 0.14570623002858099,175 nM
Cl.Cl.NC[C@H](CC1CCCCC1)NC(=O)c1ccc(-c2ccnc3[nH]ccc23)s1.NC[C@H](CC1CCCCC1)NC(=O)c1ccc(-c2ccnc3[nH]ccc23)s1 [GSK1581428A],potency estimated from few doses,[1]; [19],10.5 nM
same,potency estimated from few doses,[2]; [19],2080 nM
same,potency estimated from few doses,[3]; [19],179 nM
CN[C@H](C#Cc1c(F)ccc2c1/C(=C/c1[nH]ccc1OC)C(=O)N2)CO.Cl [RO0283049-001],potency estimated from few doses,[11],1240 nM
same,potency estimated from few doses,"[4]; compound concentrations: 100 nM and 1000 nM (sheet 'Samples'), CATDS: 1.9624563492428401E-2",2080 nM
COc1cc[nH]c1/C=C1\C(=O)Nc2ccc([N+](=O)[O-])c(N3CC[C@@H](O)C3)c21 [RO0504985-000],potency estimated from few doses,[12],1490 nM
Cl.Cl.NCC(NC(=O)c1cc(-c2ccnc3[nH]ccc23)cs1)c1ccccc1.NCC(NC(=O)c1cc(-c2ccnc3[nH]ccc23)cs1)c1ccccc1 (stereo not drawn) [GSK1229959A],potency estimated from few doses,"[1]; compound concentrations: 100 nM and 1000 nM (sheet 'Samples'), CATDS: 9.85023329891931E-2",8.96 nM
same,potency estimated from few doses,[8]; CATDS: 7.85579878499649E-2,13.2 nM
same,potency estimated from few doses,"[3]; compound concentrations: 100 nM and 1000 nM (sheet 'Samples'), CATDS: 2.0581414615248698E-2",679 nM
CC(C)(CO)CNC(=O)c1ccc2c(c1)/C(=N/Nc1ccc(S(N)(=O)=O)cc1)C(=O)N2 [GW301784X],potency estimated from few doses,[4]; [19],983 nM
Cl.Nc1nc(-c2ccc3c(c2)C(=Cc2cc(Br)c(O)c(Br)c2)C(=O)N3)cs1 [GW407323A],potency estimated from few doses,"[4]; compound concentrations: 100 nM and 1000 nM (sheet 'Samples'), CATDS: 2.7527023575449099E-2",2150 nM
Cl.Cn1c(=O)c(Cc2ccccc2F)cc2cnc(NC3CCOCC3)nc21 [RO3305377-001],potency estimated from few doses,[13],1180 nM
same,potency estimated from few doses,[10]; CATDS: 8.5761159080735103E-2,105 nM
same,potency estimated from few doses,[14],1640 nM
COc1cc2ncn(-c3cc(OCc4ccccc4S(C)(=O)=O)c(C#N)s3)c2cc1OC [GSK319347A],potency estimated from few doses,[15],893 nM
Cl.Oc1cccc(Nc2ccnc3cc(-c4ccncc4)ccc23)c1 [GW494601A],potency estimated from few doses,[16],73.7 nM
same,potency estimated from few doses,[17],479 nM
same,potency estimated from few doses,[18],9.31 nM
